Only some compounds are listed: those with a hit (about 1.2% of all), similar ones and a draw of the others.
VCAM1 TNFa inh: reduces TNF alpha induced VCAM1 expression in HUVEC; HUVEC TNFa-induced VCAM-1 immunofluorescence, high-content imaging; inhibition, % at 2 µM; hit rate 0.48% among 95,000; AID 802;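 active = inhibition above the batch mean plus 3 SD, with images confirmed as a hit by eye, cut at about 37% in these data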;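 also: 0% = TNF-stimulated DMSO wells and 100% = unstimulated control wells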
F-actin modifier: cytoskeleton assembly modification | HUVEC TNFa F-actin phalloidin imaging, high content | inhibition, % at 2 µM | hit rate 0.18% among 91,000 | AID 836;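 active = inhibition above the batch mean plus 3 SD and confirmed as a hit by visual image inspection, cut at about 30% in these data, passing the limit was not always enough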
HUVEC tox TNFa: toxic to HUVEC cells under TNF alpha stimulation | HUVEC TNFalpha-stimulated, Hoechst cell count, imaging | cell count reduction, % at 2 µM | hit rate 0.17% among 93,000 | AID 848;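 active = cell count reduction exceeding the screen mean by over 5 SD, scaled to untreated wells per plate, cut at about 78% in these data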;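 also: cells counted after 24 h of TNF alpha exposure following the 1 h pretreatment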
E-sel TNF inh: TNF alpha driven E-selectin expression inhibition; hit rate 0.71% among 120,000; AID 1246; HUVEC TNFa-induced E-selectin immunofluorescence, high content; inhibition, % at 2 µM;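 active = inhibition above the batch mean plus 3 SD, and confirmed as a hit on visual image review, cut at about 43% in these data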;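 also: 0% = TNF-stimulated DMSO wells and 100% = unstimulated control wells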
* = called active by the depositor; . = not tested or not shown.

SMILES	VCAM1 TNFa inh	F-actin modifier	HUVEC tox TNFa	E-sel TNF inh
CCOc1cc(/C=C2/SC(=S)N(C)C2=O)ccc1Oc1ccc([N+](=O)[O-])cc1[N+](=O)[O-]	.	.	.	-5
O=C(CSc1nnc(Cc2ccccc2)o1)NC1CCCCC1	-1	8	5	-25
CC(C)CC(=O)n1sc(NC(=O)c2ccccc2)nc1=O	10	50	-29	100*
O=C(Nc1cc(=O)[nH]c2ncnn12)c1ccc(Cl)cc1Cl	12	17	-9	62*
Cc1ccc(OCC(=O)N2CCN(C(=O)Cc3ccccc3)CC2)cc1	-11	71*	7	5
CCN(CC)c1nc(-c2ccccn2)nc(-c2ccccc2)c1C#N	.	.	.	5
O=S(=O)(NCc1cccc(C(F)(F)F)c1)NCc1ccccc1F	.	.	.	0
COC(=O)/C=C/S(=O)(=O)c1ccc(NC(C)=O)cc1	1	-6	-26	92*
CCOC(=O)N1CCN(C(=O)COc2cccc3c2CCN(Cc2ccccc2C)C3=O)CC1	.	.	.	21
O=C(Nc1cc(=O)[nH]c2ncnn12)c1ccccc1	3	-16	-6	-6
COc1cc(C(=O)N(CCc2ccccc2)C2=CC3CCC(C2)N3C)cc(OC)c1OC (stereo unspecified)	7	2	-22	4
CCn1c(SCc2nc(CC(=O)Nc3ccccc3OC)no2)nnc1-c1cccs1	-9	-6	8	100*
Cc1nnc(SCC(=O)NNC(=O)c2ccc(Br)cc2)n1C	.	.	.	6
CCOC(=O)N1CCN(C(=O)c2ccc(Oc3ccc([N+](=O)[O-])cc3)cc2)CC1	.	.	.	62*
Cc1ccc(-c2nc(NC(=O)c3nn(C)cc3[N+](=O)[O-])sc2C)cc1	92*	-3	26	87*
COc1ccc(N2CCN(C(=O)CSc3nnc4c(C)cc5cc(C)ccc5n34)CC2)cc1	-5	51*	-14	.
C=CCn1c(SCc2ccc(C(=O)OC)cc2)nnc1-c1sc(N)nc1C	.	.	.	4
CCn1ncc(Br)c1C(=O)Nc1cc([N+](=O)[O-])ccc1C	.	.	.	16
Cc1cccc(NC(=O)Nc2ccc(C#N)cc2)n1	.	.	.	55*
CCOC(=O)CSc1nc(N)cc(=O)[nH]1	-10	25	-8	77*
O=C(O)c1ccccc1C(=O)N1CCN(c2cccc(Cl)c2)CC1	7	10	-21	11
COc1cccc(N2CC(C(=O)Nc3nnc(SCc4ccccn4)s3)CC2=O)c1 (stereo unspecified)	.	.	.	-23
CCOC(=O)c1c(NC(=O)CSc2nnc(-c3ccccc3)n2CC)sc(C(C)=O)c1C	4	19	-41	100*
CSc1ccc(-c2cc(=O)c3ccccc3o2)cc1	24	-3	-20	18
CCCOc1ccc(C(=O)C(c2ccccc2)N2CCOCC2)cc1 (stereo unspecified)	12	.	-24	-8
SMILES	VCAM1 TNFa inh	F-actin modifier	HUVEC tox TNFa	E-sel TNF inh
CCSc1nc2ccccc2n1CC(N)=O	-8	4	-25	-28
COc1ccccc1OCCn1cc(C(=O)c2ccco2)c2ccccc21	4	72*	10	65*
O=C1CC(N(Cc2cccs2)C(=O)Nc2ccccc2)C(=O)N1c1ccc(Cl)cc1 (stereo unspecified)	.	.	.	70*
COc1ccc(OCC(=O)N2CCN(C(=O)Cc3ccccc3)CC2)cc1	-8	2	-3	-19
CCOC(=O)C1CCN(Cc2ccccc2C)CC1	-11	30*	-40	8
Cc1ccc(N2CC(C(=O)Nc3ccc4c(c3)OCO4)CC2=O)cc1 (stereo unspecified)	8	23	89*	17
CCOC(=O)N1CCN(C(=O)COc2cccc3c2CCN(Cc2cccc(C)c2)C3=O)CC1	.	.	.	69*
CC(=O)NC(CCCN1C(=O)c2ccccc2C1=O)c1nnn(C)n1 (stereo unspecified)	.	.	.	50
CNc1ccc(Oc2nc([N+](=O)[O-])nn2C)cc1	.	.	.	-52
C=C(C)CC(NCCc1ccccc1)c1ccco1 (stereo unspecified)	.	.	.	72*
CCCCCOC(=O)C1=C(C)Nc2nnnn2C1c1ccccc1Cl (stereo unspecified)	-11	.	5	-7
O=C(CCS(=O)(=O)c1ccccc1)Nc1nc2c(s1)COc1ccccc1-2	25	46*	-65	.
Cc1nc(SCC(N)=O)c([N+](=O)[O-])[nH]1	.	.	.	63*
Cc1ccc(C)c(S(=O)(=O)NCc2ccc(C(=O)NCc3ccccn3)cc2)c1	-13	2	1	-34
CN1CCCN(S(=O)(=O)c2cccc(Cl)c2Cl)CC1	.	.	.	94*
CCOC(=O)C[n+]1c(C)sc2ccc(OC)cc21	-2	-2	7	66*
COc1ccc(CN(C)C(=O)COC(=O)c2c(-c3ccccc3Cl)noc2C)cc1	.	.	.	-27
COc1ccc(CCNC(=O)COc2ncnc3cc([N+](=O)[O-])ccc23)cc1	.	.	.	74*
O=C(CC12CC3CC(CC(C3)C1)C2)NC(=S)N1CCCCC1	.	.	.	2
COCCNC(=O)c1ccccc1NC(=O)c1cccc([N+](=O)[O-])c1C	.	.	.	60*
O=C(NCc1ccccc1)c1n[nH]nc1-c1ccccc1O	.	.	.	58*
CC(C)(C)C(=O)N1CCC(O)(CS(=O)(=O)Cc2ccccc2)CC1	.	.	.	-14
COc1cc(CNCCNC(=O)c2nonc2N)ccc1OCc1ccc(Cl)cc1	.	.	.	-21
C=CCOC(=O)C1=C(C)NC(C)=C(C(=O)OCC=C)C1c1cn(-c2ccccc2)nc1-c1ccco1	.	.	.	-6
CCc1ccc(NC(=O)CCn2c(=O)oc3ccccc32)cc1	.	.	100*	.
SMILES	VCAM1 TNFa inh	F-actin modifier	HUVEC tox TNFa	E-sel TNF inh
COc1ccc(S(=O)(=O)N2CCc3ccccc32)cc1C(=O)NCCc1ccccn1	.	.	.	1
CC(NC(=S)NCCCN1CCOCC1)C12CC3CC(CC(C3)C1)C2 (stereo unspecified)	.	.	.	-14
COc1ccc(C(=O)Nc2ccc(C3=NNC(=O)CC3C)cc2NC(=O)c2ccc(OC)cc2)cc1 (stereo unspecified)	.	.	.	-29
Cc1ccc(-c2nc(NC(=O)c3nn(C)cc3[N+](=O)[O-])sc2C)cc1C	89*	0	36	100*
Nc1nc(N2CCOCC2)cc(=O)[nH]1	0	-7	-15	8
CC1C/C(=C/c2ccncc2)C(=O)/C(=C/c2ccncc2)C1 (stereo unspecified)	.	.	.	100*
O=C(N/N=C/c1ccc(O)cc1)c1ccc(COc2cc(Cl)ccc2Cl)o1	23	-40	-6	96*
COc1ccc(Cc2nnc(SCC(=O)NC3CCCC3)o2)cc1	16	4	-27	54*
COc1cc(CN2CCN(c3ccc(C)cc3)CC2)cc([N+](=O)[O-])c1O	9	5	-7	100*
O=C(NCCC1=CCCCC1)c1coc(=O)c(Br)c1	13	-10	-11	86*
COc1cccc(C(=O)Nc2cccc(OC(C)=O)c2)c1	-3	20	-8	-6

Source: PubChem BioAssay (Columbia University Molecular Screening Center)
